From PubChem
rCAG RNA binder: molecules binding r(CAG) RNA repeats; r(CAG) RNA repeat, TO-PRO-1 dye displacement fluorescence; inhibition, % at 3 µM; hit rate 1.3% among 370,000;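 active means inhibition above the plate cutoff, the mean of all test compounds on that plate plus 3 SD, cut at about 35% in these data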;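 further: 0% = DMSO alone and 100% = 100 µM mitoxantrone as full dye displacement; higher means more dye released from RNA so lower well fluorescence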
AHR activator: human AHR activation | P35869 | AHR-responsive luciferase reporter cells, luminescence | activation, % at 5 µM | hit rate 2.5% among 320,000 | AID 2796; in the data active means activation above about 47%;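 further: 0% = vehicle wells and 100% = reference agonist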
GRIN3A LBD mod: modulates the human NR3A ligand-binding domain; NR3A LBD differential scanning fluorimetry, Tm shift; 0% = protein alone, 100% = glycine-bound protein; Tm shift relative to glycine control, % at 25 µM; hit rate 2.5% among 340,000; AID 1259313;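 active means melting temperature shift of at least 10% of the positive control shift, at one fixed dose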
KLK7 zymogen act: proKLK7 (human) activation, primary screen. hit rate 0.9% among 370,000. AID 652039. purified proKLK7, EDANS-DABCYL substrate fluorescence; 100% is mature enzyme control, 0% vehicle. activation, % at 7 µM;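 active means activation above the mean of all tested compounds plus 3 SD, computed per campaign excluding outliers beyond control limits, cut at about 13% in these data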
ADAM17 inh: inhibits human ADAM17; P78536; recombinant ADAM17, EDANS/DABCYL FRET peptide cleavage; inhibition, % at 6.95 µM; hit rate 0.83% among 370,000; AID 720648;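 active means inhibition above the mean of compounds lying between control limits plus 3 SD, set per campaign, cut at about 8.5% in these data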;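 further: 0% = DMSO-only wells as the low control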
ADAM10 inh: ADAM10 inhibition, QFRET primary screen; O14672; recombinant ADAM10, EDANS/DABCYL FRET peptide cleavage, 3 h; inhibition, % at 7 µM; hit rate 0.62% among 370,000; AID 720582;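 active means inhibition above a per-campaign cutoff equal to the mean of compounds falling between control-based bounds plus 3 SD, cut at about 20% in these data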;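 further: 0% = DMSO wells while the 100% control is not disclosed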
Target sequence (O14672 214-748 limits assumed): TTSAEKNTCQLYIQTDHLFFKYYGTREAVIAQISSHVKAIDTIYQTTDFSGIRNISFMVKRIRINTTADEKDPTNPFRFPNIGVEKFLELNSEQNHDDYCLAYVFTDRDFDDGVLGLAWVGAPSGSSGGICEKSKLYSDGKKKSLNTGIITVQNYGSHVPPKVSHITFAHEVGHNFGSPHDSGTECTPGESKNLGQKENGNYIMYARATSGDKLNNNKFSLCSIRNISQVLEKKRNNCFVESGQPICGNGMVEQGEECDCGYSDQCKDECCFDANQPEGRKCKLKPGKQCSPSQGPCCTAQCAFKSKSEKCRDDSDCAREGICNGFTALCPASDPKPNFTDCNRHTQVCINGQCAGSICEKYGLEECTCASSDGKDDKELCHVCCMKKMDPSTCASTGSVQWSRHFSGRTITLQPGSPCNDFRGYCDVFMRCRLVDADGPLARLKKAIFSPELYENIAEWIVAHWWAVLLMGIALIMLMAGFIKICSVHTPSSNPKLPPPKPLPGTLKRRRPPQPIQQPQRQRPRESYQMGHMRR
Numbers without * were called inactive. Compounds with a hit are over-represented: about 7% of the library has one in this group of screens.

O=C(NNC1=Nc2ccccc2SC1)c1ccc(F)cc1 was read as rCAG RNA binder 2, AHR activator 74*, GRIN3A LBD mod 1, KLK7 zymogen act -1, ADAM17 inh -1 and ADAM10 inh 4.
For O=S1(=O)c2ccc(N3CCSCC3)cc2Oc2ccccc2CN1Cc1cn(Cc2cccc(C(F)(F)F)c2)nn1 the results were rCAG RNA binder 13, KLK7 zymogen act 0, ADAM17 inh 3 and ADAM10 inh 15.
Screening COc1ccc(C(=O)c2[nH]c(N)c(C(=O)c3ccccc3)c2-c2ccc(OC)c(OC)c2)cc1 returned ADAM17 inh -2 and ADAM10 inh -4.
C[C@@H]1CN(C(=O)OC(C)(C)C)CCN1c1ccc(N2CCN(Cc3ccccc3)[C@@H](C)C2)c(C#N)c1 was read as rCAG RNA binder 6, KLK7 zymogen act -2, ADAM17 inh -22 and ADAM10 inh -148.
For C=CCOc1ccc(/C=N/NC(=O)c2cc3c(OC)cc(OC)cc3[nH]2)cc1 the results were rCAG RNA binder 19, AHR activator 68*, GRIN3A LBD mod 6, KLK7 zymogen act -4, ADAM17 inh -58 and ADAM10 inh -122.
For COc1ccc(NC(=O)C2Cc3c(-c4cccc(F)c4)ccnc3O2)cc1 (configuration not stated) the results were rCAG RNA binder 4, KLK7 zymogen act 0, ADAM17 inh -3 and ADAM10 inh 2.
O=C(Nc1ccc(F)cc1F)c1cccn1-c1ncc(C(F)(F)F)cc1Cl was read as rCAG RNA binder -4, AHR activator 1, GRIN3A LBD mod 1, KLK7 zymogen act 0, ADAM17 inh 2 and ADAM10 inh 7.
For CCOc1ccc(C(=O)N/N=C(/C)C2C(=O)c3ccccc3C2=O)cc1 the results were rCAG RNA binder 6, AHR activator 4, GRIN3A LBD mod -1, KLK7 zymogen act 0, ADAM17 inh 1 and ADAM10 inh -1.
Screening O=P(c1ccccc1)(c1ccccc1)c1cnc2ccccn12 returned ADAM17 inh -2 and ADAM10 inh -5.
Screening COc1ccc(CCNC(=O)COC(=O)c2cccs2)cc1OC returned rCAG RNA binder -2, AHR activator 0, GRIN3A LBD mod 12*, KLK7 zymogen act 0, ADAM17 inh -3 and ADAM10 inh 3.
Cc1ccc2nc(-c3ccc(NC(=O)C(C)N4C(=O)c5ccccc5C4=O)cc3)sc2c1 (configuration not stated) was read as rCAG RNA binder 13, AHR activator 6, GRIN3A LBD mod 16*, KLK7 zymogen act 1, ADAM17 inh -54 and ADAM10 inh -195.
`Fc1cc2[nH]c(=S)[nH]c2c(Br)c1N1CCSCC1` gave rCAG RNA binder 2, AHR activator 4, GRIN3A LBD mod -1, KLK7 zymogen act -1, ADAM17 inh 8 and ADAM10 inh 15.
For CCOC(=O)[C@@]12CCCC3=C1N(CCC3)C(=O)[C@H]2CC(=O)NCCC(C)C the results were rCAG RNA binder -2, KLK7 zymogen act 0, ADAM17 inh -5 and ADAM10 inh -4.
Screening Cc1ccc(Nc2nc(-c3sc(NC(=O)c4ccco4)nc3C)cs2)cc1 returned rCAG RNA binder 28, AHR activator 58*, GRIN3A LBD mod 1, KLK7 zymogen act 0, ADAM17 inh -2 and ADAM10 inh 2.
Cc1ccc(-n2nc(C)c3c2OC(N)=C(C#N)C3c2ccco2)cc1 (configuration not stated) was read as rCAG RNA binder 23, AHR activator 63*, GRIN3A LBD mod -1, KLK7 zymogen act 0, ADAM17 inh 1 and ADAM10 inh -1.
`CSCC[C@@H](CO)NC(=O)[C@H]1O[C@@H](n2ccc(N)nc2=O)[C@H](O)[C@@H]1O` gave rCAG RNA binder 1, KLK7 zymogen act 0, ADAM17 inh -2 and ADAM10 inh -3.
Cc1ccc(NC(=O)Nc2ccon2)cc1Cl was read as rCAG RNA binder 8, AHR activator 21, GRIN3A LBD mod -1, KLK7 zymogen act 0, ADAM17 inh -3 and ADAM10 inh 6.
`OC(Cc1ccncc1)(c1ccccc1)c1ccccc1` gave rCAG RNA binder -3, AHR activator 1, GRIN3A LBD mod 14*, KLK7 zymogen act 0, ADAM17 inh 2 and ADAM10 inh 8.
